Laboratory results: PubChem BioAssay (NCI)
The panel holds about 83,000 compounds, 20% with a hit somewhere; the sample as a whole holds those more often.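 Each cell line was grown in a 96-well plate and treated with one concentration of compound for 48 hours. Values below 10 were considered active.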 Values without a mark were called inactive. Active and inactive are the calls of the source.

Tests used:
Assay in all cases: NCI-60 one-dose screen, 48 h (100 = growth as untreated, 0 = no growth, -100 = all killed)
Conditions in all cases: 10 µM
NCI-H23 lung = system: NCI-H23 lung
NCI-H226 lung = system: NCI-H226 lung
NCI-H322M lung = system: NCI-H322M lung
HOP-62 NSCLC = system: HOP-62 NSCLC
NCI-H460 lung = system: NCI-H460 lung
HOP-92 NSCLC = system: HOP-92 NSCLC
NCI-H522 lung = system: NCI-H522 lung
A549/ATCC NSCLC = system: A549/ATCC NSCLC
786-0 renal = system: 786-0 renal
COLO 205 colon = system: COLO 205 colon
DU-145 prostate = system: DU-145 prostate
K-562 leukemia = system: K-562 leukemia
MALME-3M melanoma = system: MALME-3M melanoma
MDA-MB-231 breast = system: MDA-MB-231 breast
SF-268 CNS = system: SF-268 CNS
SF-295 CNS = system: SF-295 CNS
SF-539 CNS = system: SF-539 CNS
UACC-257 melanoma = system: UACC-257 melanoma
M14 melanoma = system: M14 melanoma

Row | SMILES | growth (NCI-H23 lung) | growth (NCI-H226 lung) | growth (NCI-H322M lung) | growth (HOP-62 NSCLC) | growth (NCI-H460 lung) | growth (HOP-92 NSCLC) | growth (NCI-H522 lung) | growth (A549/ATCC NSCLC) | growth (786-0 renal) | growth (COLO 205 colon) | growth (DU-145 prostate) | growth (K-562 leukemia) | growth (MALME-3M melanoma) | growth (MDA-MB-231 breast) | growth (SF-268 CNS) | growth (SF-295 CNS) | growth (SF-539 CNS) | growth (UACC-257 melanoma) | growth (M14 melanoma)
1 | Cc1ccc(/C=C/C(=O)c2ccc(NC(=O)CSc3nnc(-c4c[nH]c5ccccc45)n3-c3ccccc3)cc2)c(C)c1 | -1.3% (active) | 33.1% | 75.8% | 99.4% | -35.8% (active) | 76.8% | 25% | 54.3% | 65.8% | 70.5% | 41.1% | 35.4% | -71.7% (active) | 21.9% | 72.3% | 66.1% | -95.3% (active) | 90.2% | 53.5%
2 | O=C(NO)c1ccc(-c2nc3ccc4[nH]ncc4c3c3c2CCCC3)cc1 | -56.7% (active) | -28.8% (active) | -1.64% (active) | 0.238% (active) | -43.4% (active) | -16.6% (active) | -43% (active) | 6.83% (active) | -8.73% (active) | -20.1% (active) | 1.34% (active) | 10.1% | -80.5% (active) | -27.6% (active) | -53.6% (active) | -17.9% (active) | -97.4% (active) | -18.8% (active) | -62.5% (active)
3 | O=C(CNc1nc(-c2ccccc2)cs1)Nc1ccccc1 | -86.4% (active) | -2.46% (active) | -96.2% (active) | -62.9% (active) | -11.4% (active) | -8.88% (active) | -81.6% (active) | 7.05% (active) | -25.5% (active) | -83.8% (active) | 14.1% | 5.68% (active) | -61% (active) | -30.7% (active) | 8.59% (active) | -1.92% (active) | -93.7% (active) | -14.3% (active) | -73.8% (active)
4 | CCCSc1nc(NC2CC2)c(C#N)c(-c2ccc(OC)cc2)n1 | 96.4% | 99.4% | 89.3% | 84.6% | 85.6% | 77.7% | 93.3% | 71.8% | 77.1% | 134% | 98.1% | 92.4% | 134% | 85% | 80.9% | 78.7% | 85.6% | 107% | 129%
5 | Cc1cc(C)nc(/N=C(\N)Nc2ccc(S(=O)(=O)Nc3nc(C)cc(C)n3)cc2)n1 | 104% | 102% | 106% | 104% | 116% | 117% | 98.4% | 106% | 111% | 120% | 116% | 102% | 110% | 105% | 106% | 98% | 102% | 108% | 111%
6 | O=c1c2ccccc2nc(COc2ccccc2)n1/N=C/c1ccc(F)cc1 | 85.6% | 78.9% | 96.6% | 105% | 85.4% | 100% | 81.8% | 86.2% | 89.4% | 114% | 91.4% | 69.8% | 115% | 88% | 99.7% | 89.4% | 89.6% | 99.8% | 98.8%
7 | CC1(c2ccccc2)NC(=O)N(CC(=O)Nc2ccc(C(=O)/C=C/c3ccc(Cl)cc3)cc2)C1=O (centres undefined) | 18.6% | -0.196% (active) | 51.1% | 35.6% | 21.5% | -10.4% (active) | 41.4% | 6.84% (active) | -21.5% (active) | -24.4% (active) | 28% | 2.06% (active) | 34.8% | 13.6% | 19.7% | 8.45% (active) | -89.3% (active) | 20.6% | -26.9% (active)
8 | COc1ccc(-c2cc(C(=O)N=Nc3c(O)[nH]c4ccccc34)c3ccccc3n2)cc1 | -36.4% (active) | -36% (active) | 6.23% (active) | -42.7% (active) | -70.4% (active) | -46.5% (active) | 24.3% | -37.4% (active) | -40.9% (active) | -5.77% (active) | -92.8% (active) | 25.7% | -54.6% (active) | -58.8% (active) | -0.0948% (active) | 4.82% (active) | -76% (active) | 47.8% | 11.1%
9 | COc1ccc(NC(=O)CSc2nnc(-c3ccc4nc(-c5ccc(Cl)cc5)[nH]c4c3)o2)cc1 | -9.49% (active) | 80.3% | 45.8% | 74.6% | 10.7% | 102% | 22.6% | 66% | 22.5% | 96.8% | 55.4% | 14.7% | -81.7% (active) | 20.5% | 48% | 26.1% | 50.5% | 71.5% | 14.8%
10 | Cc1ccc(-c2nc(Nc3ccc(S(N)(=O)=O)cc3)c3ccccc3n2)cc1 | 71.2% | 73.5% | 53.2% | 66.7% | 22.4% | 36.4% | 77.3% | 51.7% | 14.2% | 82.9% | 56.6% | 6.36% (active) | 98.8% | 22.6% | 52.1% | 24.2% | 37% | 93.9% | 22.9%
11 | O=C1N/C(=N\c2nccs2)S/C1=C\c1cccs1 | 38.1% | 19.9% | 45.2% | 33.6% | 14.7% | 68% | 21.2% | 26.8% | 43.2% | 29% | 53.2% | 20.1% | 28.9% | 47.6% | 44.7% | 13.4% | 21.8% | 49.6% | 9.09% (active)
12 | CCCCSc1nc(Nc2ccc(/C(C)=N/NC(N)=S)cc2)c(C#N)c(-c2ccc(F)cc2)n1 | 21% | 20.7% | 53.8% | 22.7% | 18.4% | -18.5% (active) | 43.9% | 8.95% (active) | -20.5% (active) | 47.1% | 41.5% | 71.9% | 33.9% | 3.28% (active) | 90.1% | 28.5% | -13.5% (active) | 78.6% | 79%
13 | CCOC(=O)c1c(CSc2ccccc2)n(C)c2cc(CN(C)C)c(O)c(CN(C)C)c12 | 33.8% | 46.6% | 47.7% | 72.2% | 34.6% | 32.5% | 62.4% | 49.6% | 45.3% | -37.8% (active) | 60.8% | 19.7% | -15.3% (active) | 16% | 71.3% | 46.9% | 50.5% | 54.3% | 47.6%
14 | COc1ccc(-c2cc(-c3cc(C(=O)c4ccc(Br)cc4)n4ccc(C)cc34)nc(N)c2C#N)cc1 | 63.1% | 60.4% | 93.6% | 95.1% | 84.7% | 87.5% | 89.9% | 93.2% | 56.9% | 67.2% | 75.9% | 92.6% | 74.4% | 59.7% | 93.9% | 89.1% | 5.3% (active) | 88% | 64.6%
15 | CN1CCN(c2ccc(C(=O)/C=C/c3cc(C(F)(F)F)ccc3Cl)cc2)CC1 | -95.3% (active) | -93% (active) | -94.8% (active) | -27.4% (active) | -46.6% (active) | -58.9% (active) | -60.4% (active) | -78.1% (active) | -83.1% (active) | -97% (active) | -62.5% (active) | 2.76% (active) | -95.4% (active) | -95.1% (active) | 1.69% (active) | -89.3% (active) | -100% (active) | -79.7% (active) | -84.9% (active)
16 | O=C(Cn1nc(-c2ccccc2)ccc1=O)NN1C(=O)c2ccccc2C1=O | 105% | 101% | 117% | 102% | 99.7% | 125% | 77.5% | 108% | 103% | 131% | 105% | 99.8% | 90.1% | 100% | 97.9% | 96.5% | 91.2% | 113% | 107%
